KKLEB cytotox: CF airway cell cytotoxicity counter-screen; KKLEB CF airway cells viability, ATPlite luminescence, overnight; hits give low values; cells stimulated with P. aeruginosa culture filtrate; activity change (cytotoxicity), % at 5 µM; 0.36% of 360,000 active; AID 602141;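 active = corrected activity change at or below -50% at 5 µM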
CHOP inhibitor: inhibitors of CHOP induction in ER stress response. inhibition, % at 10 µM. 3.8% of 220,000 active. CHO-K1 CHOP-promoter luciferase, tunicamycin-induced, 15-18 h;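 active = compounds that reduced the stress-induced luciferase reporter signal by more than about 70% of percent inhibition, limit read from the data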;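 note: 0% = tunicamycin plus vehicle and 100% = wells without tunicamycin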
HIF-2a block: HIF-2a inhibition; 786-0 RCC cells HIF-2a reporter, luciferase luminescence, overnight; inhibition, % at 18.8 µM; 0.72% of 360,000 active;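 active = inhibition of the luminescence signal of 40% or more relative to plate controls, in a single-dose primary screen at 18.75 µM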
Peg3 promoter: Peg3 promoter activity inhibition. HeLa PEG-Prom luciferase reporter, luminescence, overnight. inhibition, % at 20 µM. 1.7% of 360,000 active. AID 588405;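 active = inhibition of at least 50% at 20 µM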
CF NFkB inh: blocks PAF-induced NF-kB reporter in cystic fibrosis cells. KKLEB NF-kB-GFP reporter, GFP fluorescence overnight. inhibition, % at 5 µM. 0.86% of 360,000 active;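 active = at least 50% inhibition at 5 µM, scaled per plate between neutral and stimulator controls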;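 note: PAF is a Pseudomonas aeruginosa culture filtrate used as stimulus; plate controls were PAF-stimulated DMSO wells for no effect and unstimulated DMSO wells for full effect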
MITF TRPM1 inh: reduces MITF-dependent TRPM1 promoter luciferase signal | 0.83% of 330,000 active | AID 488899 | inhibition, % at 12.5 µM | SK-MEL-5 TRPM1 promoter luciferase, 24 h;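 active = mean inhibition across replicates of 60% or more, whatever share of single replicates reaches that level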
An asterisk follows results filed as active; i = inactive; . = no result given. An excerpt weighted towards active compounds, which were near 4.3% of everything screened.

SMILES | KKLEB cytotox | CHOP inhibitor | HIF-2a block | Peg3 promoter | CF NFkB inh | MITF TRPM1 inh
O=C(NC(=S)Nc1nc2c(s1)CCCC2)c1ccccc1 | -52.4* | -63.8 | -221.9 | -162.9 | 43.6 | -29.6
CCOC(=O)c1c(NC(=O)C2c3ccccc3Oc3ccccc32)sc(C(C)=O)c1C | -7.0 | 70.8* | 24.2 | 19.2 | -3.4 | 8.5
CCOC(=O)N1CCN(S(=O)(=O)N2CCCC(C(=O)NCc3ccccc3OCC)C2)CC1 (configuration not stated) | -6.0 | . | 7.1 | 8.2 | -23.6 | .
COc1ccc(/C=C2\Sc3ccc(C(=O)NCCN4CCCCCC4)cc3N(C)C2=O)cc1 | 4.1 | . | 3.7 | 35.8 | 9.9 | 62.9*
C=CCOC(=O)C1=C(C)N(C)C(=O)NC1c1cc2c(cc1Br)OCO2 (configuration not stated) | 3.2 | -39.4 | 24.2 | 66.8* | -4.3 | -2.1
O=C(CCc1nc2ccccc2c(=O)[nH]1)N1CCN(S(=O)(=O)c2ccc(F)cc2)CC1 | 6.4 | . | 10.8 | -0.3 | -2.9 | 6.3
O=C1C(Cl)=C(N2CCN(c3ccccc3[N+](=O)[O-])CC2)C(=O)c2ccccc21 | -11.4 | 31.2 | 23.3 | 100.5* | 30.2 | 26.7
COc1nc(NCCc2ccc(OC)c(OC)c2)nc(OC)n1 | 1.5 | 1.3 | 13.4 | 8.2 | 1.4 | -3.4
CC(C)NC(=O)C1(C)CCCN1C(=O)c1cc(C#N)cs1 (configuration not stated) | -4.8 | . | 3.2 | -2.9 | -8.2 | .
COc1cccc(/C=N/NC(=O)CN2CC(c3ccccc3)CC2=O)c1OC (configuration not stated) | -16.6 | -0.9 | 13.1 | 0.0 | -12.3 | 93.9*
NNC(=O)c1cc(-c2ccc(O)cc2)nc2ccc(Br)cc12 | 4.4 | -1.6 | 1.5 | -3.6 | -28.1 | -0.1
CCCCNc1nc(N)nc(-c2cc(Cl)ccc2O)n1 | -27.1 | 76.6* | -183.9 | 33.3 | 82.5* | -19.1
CN(C(=S)Nc1ccc(SC(F)F)cc1)C(c1ccccc1)c1ccccc1 | -1.0 | . | 11.9 | 8.9 | 19.1 | 12.1
O=C(CN(C(=O)CNC(=O)c1cccs1)c1ccc(F)cc1)NC1CCCCC1 | 4.8 | . | 4.5 | -2.9 | 8.6 | -2.1
Cc1ccc2nc(N(CCCN(C)C)C(=O)c3sc4ccccc4c3Cl)sc2c1 | -15.2 | 79.8* | -13.2 | -81.2 | 16.5 | 38.4
CC1CCN(c2ccccc2NC(=O)c2ccc(N3CCOCC3)c([N+](=O)[O-])c2)CC1 | -54.1* | 21.2 | 8.0 | 3.1 | 42.9 | 4.4
CC(C)CNC(=O)NC(=O)COC(=O)C1CSC2(c3ccc(F)cc3)CCC(=O)N12 (configuration not stated) | -9.4 | 30.2 | 12.4 | 1.4 | -9.6 | -1.9
COCCN1C(=O)CCC1(C)C(=O)Nc1c(C)cccc1C (configuration not stated) | 3.3 | . | 13.0 | -4.3 | -2.7 | .
Cc1cnc(NC(=O)CCCSc2nc3ccccc3s2)s1 | 0.1 | 76.5* | -0.1 | -0.4 | 22.9 | 12.2
CCCSc1cc(NCCOC(C)=O)c([N+](=O)[O-])c2nonc12 | -10.5 | 19.9 | 24.4 | 14.3 | -15.2 | 3.7
CC(=NNC(=S)Nc1cccc(C)c1)c1ccccn1 | -7.1 | . | -215.1 | -55.5 | -12.1 | 72.2*
CN1CCN(c2ccccc2NC(=O)c2ccc(N3CCCC3)c([N+](=O)[O-])c2)CC1 | 5.5 | 7.8 | -11.1 | 23.9 | -5.3 | -16.5
O=S(=O)(c1ccc(SCc2ccc(Cl)cc2)nc1)N1CCCC1 | -4.7 | . | -27.8 | 12.5 | 7.5 | 2.8
Cn1c(=N)n(CC(=O)c2ccccc2)c2ccccc21 | -16.1 | 17.2 | -63.2 | -92.3 | -19.8 | .
C[C@H](CO)N1C[C@H](C)[C@H](CN(C)S(=O)(=O)c2cn(C)cn2)Oc2ccc(NC(=O)Nc3ccc(C(F)(F)F)cc3)cc2CC1=O | -20.3 | . | 6.3 | -15.1 | 32.4 | 23.9
SMILES | KKLEB cytotox | CHOP inhibitor | HIF-2a block | Peg3 promoter | CF NFkB inh | MITF TRPM1 inh
O=C(c1ccc(-c2ccc([N+](=O)[O-])cc2)o1)N1CCCCCCC1 | -6.5 | . | 8.0 | 105.4* | 29.9 | -17.1
CSc1cccc(NC(=O)CN(Cc2ccc(Cl)cc2)S(C)(=O)=O)c1 | 8.8 | 93.1* | 10.1 | 27.6 | 5.5 | 11.2
CCOC(=O)c1sc(Nc2nc3cc4c(cc3s2)OCO4)cc1C | -4.4 | 98.1* | -273.3 | -210.2 | 9.8 | -29.7
OCC1(Cc2cccc(C(F)(F)F)c2)CCN(Cc2cc3ccccc3o2)CC1 | -20.0 | 89.3* | 17.0 | 23.1 | 15.0 | 8.7
Cn1c(NCc2ccco2)nc2c1c(=O)n(Cc1ccc(Cl)cc1)c(=O)n2C | -8.9 | 79.3* | 21.2 | 26.8 | 22.5 | 14.8
O=c1c(Cc2ccc(F)cc2)c(O)ccn1Cc1ccc(Cl)cc1Cl | 1.0 | 82.9* | 6.9 | 1.9 | 4.0 | 0.8
COC(=O)c1sccc1N/N=C/c1cccc(OC)c1O | 6.5 | 83.0* | -81.6 | -19.5 | -12.5 | 15.3
O=C(c1ccc(-c2ccc([N+](=O)[O-])cc2)o1)N1CCCC(C(F)(F)F)C1 (configuration not stated) | -5.7 | . | -127.8 | -131.6 | -1.9 | -56.8
Cn1nc(-c2ccc(Cl)cc2)cc1NC(=O)Nc1ccccc1 | 13.1 | -0.8 | -110.2 | -56.8 | -12.4 | -8.4
COc1ccc(C(=O)N=c2nc3ccccn3s2)cc1 | -47.8 | 42.3 | 46.2* | -39.2 | -8.8 | 53.9
Cc1ccc(C(=O)NC(=S)NNC(=O)COc2ccccc2C)cc1 | -21.0 | 102.6* | -0.3 | 9.2 | 35.0 | 14.1
Cc1ccc2nc(N(CCCN(C)C)C(=O)c3ccc(S(=O)(=O)N(C)C)cc3)sc2c1 | -4.2 | 10.6 | 16.2 | 6.7 | 3.1 | -6.6
COc1cc2c(cc1NC(=O)c1cc(-c3cccnc3)nc3ccc(C)cc13)oc1ccccc12 | -20.7 | 86.3* | -30.0 | 63.3* | 8.8 | -12.8
COc1ccc(N/C=C2\CCc3ccccc3C2=O)cc1 | -48.8 | 82.5* | 5.0 | -25.5 | -18.1 | 48.0
NC(=O)c1c(NC(=O)C2COc3ccccc3O2)sc2c1CCN(Cc1ccccc1)C2 (configuration not stated) | 2.6 | 79.0* | 6.4 | 3.4 | -1.8 | -8.8
CN1/C(=C\C(=O)c2cccnc2)C(C)(C)c2ccccc21 | -8.2 | 14.1 | -63.3 | -56.4 | -0.7 | -20.0
CCOC(=O)c1cc(CC)sc1NC(=O)Cc1ccccc1 | -10.8 | 85.3* | 4.0 | 16.0 | 21.1 | -11.7
O=C1ON=C(c2ccccc2)/C1=C\c1ccco1 | -6.1 | -12.9 | 11.2 | 10.8 | 0.7 | -2.4
Cc1cccn2c(=O)c3cc(C(=O)NC4CCCC4)c(=N)n(Cc4ccc(F)cc4)c3nc12 | 8.9 | . | -2.6 | 57.9* | 20.3 | -1.8
CN1CCN(CCCNC(=O)c2ccc(/C=C3\Sc4ccccc4N(Cc4ccccc4F)C3=O)cc2)CC1 | 0.6 | -32.1 | -5.1 | 74.3* | -7.3 | -8.9
CC1=C(C(=O)N(C(C)C)C(C)C)CC(CC(=O)NC(c2ccccc2)c2ccccc2)C(=O)N1Cc1ccc(F)cc1 (configuration not stated) | -14.1 | . | 7.5 | 7.0 | 9.4 | .
